Data on 30 molecules can be found in PubChem BioAssay.

A short description of this test: probe aLefty1 binding on compound microarray – biochemical, small-molecule microarray, 635/667 nm fluorescence, primary screen (AID 1153).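 Note: score merges spot fluorescence with signal-to-noise ratio from the scanned slide images.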 As to conditions: higher = more signal.
Take `CO[C@H]1COC(=O)[C@H](CCSC)NC(=O)CC=C[C@@H](C)[C@H](OC)COC(=O)[C@@H](OCc2ccccc2)C=C[C@@H]1C`: the composite z-score was -0.173. To `COC(=O)[C@H](C)NC(=O)CCC1CC(OC(=O)NCCc2ccc(F)cc2)CC2(CCCC(COC(=O)NCCc3ccccc3OC)O2)O1` (stereo not given in full) belongs -0.103; to `CC(C)CN1CCc2nc(-c3ccccc3)c3c(c2C1)CO[C@@H](C)C3`, 0.123; to `CC(C)[C@@H](OCc1ccccc1)[C@H](C)CON=C1[C@H]2CCn3c(=O)n(-c4ccccc4)c(=O)n3[C@H]2[C@H](O)[C@@H]2O[C@H]12`, -0.186.

Molecule `CON=C(C)CCN1CCc2nc(-c3ccccc3)c(-c3ccccc3)cc2C1` returned a composite z-score of -0.0303.

Regarding `COc1ccc(OC[C@H]2CN3[C@@H](CC[C@@H](C)[C@@H]3c3ccc(Br)cc3)C(=O)O2)cc1`, the composite z-score is 0.0861.

As for `O=C(NN=C1C[C@@H](O)[C@@H](O)[C@@H]2[C@@H]3C(=O)N(c4ccc(F)cc4F)C(=O)[C@@H]3CC[C@H]12)OCc1ccccc1`, the composite z-score was 0.207. Take `COC(=O)[C@H](C)NC(=O)CCC1CC(OC(=O)NCc2cccc3ccccc23)CC2(CCCC(COC(=O)NCc3ccccc3)O2)O1` (stereo not given in full): the composite z-score was found to be 0.378. Regarding `O=C1C2=CC[C@H]3C(=O)N(C4CCCCC4)C(=O)[C@H]3[C@H]2[C@H](O)[C@@H]2O[C@H]12`, the composite z-score was -0.245.

Consider `C#CCCCON=C1C[C@@H](O)[C@@H](O)[C@@H]2[C@@H]3C(=O)N(C[C@@H]4CCCO4)C(=O)[C@@H]3CC[C@H]12`, for which the composite z-score is -0.293. Take `O=C1[C@H]2CCn3c(=O)n(-c4ccccc4)c(=O)n3[C@H]2[C@H](O)[C@@H]2O[C@H]12`: the composite z-score was -0.391. As for `CC(=O)OC[C@H]1O[C@H](CC=NOCC[C@@H]2C=C[C@H](OC(C)=O)[C@@H](COC(C)=O)O2)C=C[C@@H]1OC(C)=O`, the composite z-score is 0.0483. As to `CCCNC(=O)OC[C@H]1O[C@H](CCON=C[C@@H](C)[C@H](OCc2ccccc2)C(C)C)C=C[C@@H]1Oc1ccc(OC)cc1`, the composite z-score was -0.105. `CC(CCC(=O)OC[C@H]1O[C@H](C#Cc2ccccc2)C=C[C@@H]1Oc1ccc(C)cc1)=NOC(C)CN1CCCCc2nc(C)c(C)cc21` (stereo not given in full): the composite z-score is -0.191.

Molecule `CCN1C(=O)[C@H]2[C@H]3[C@H](O)[C@H](O)CC(=NNC(=O)OCc4ccccc4)[C@H]3CC[C@H]2C1=O` registered a composite z-score of 0.0931. In turn, `CO[C@@H](C(C)C)[C@@H](C)C1OC(=O)CC1O` (stereo not given in full) came in with a composite z-score of -0.278. Consider `CC(C)=NOC(C)CN1CCCc2nc(C)c(C)cc21` (stereo not given), for which the composite z-score is -0.012. As for `CO[C@@H]1[C@H](O)CO[C@H]1C=Cc1ccccc1`, the figure is -0.0559; as for `COc1ccc(O[C@H]2C=C[C@@H](C#Cc3ccccc3)O[C@@H]2CO)cc1`, 0.042; as for `CC(CCC(=O)OC[C@H]1O[C@H](C#Cc2ccccc2)C=C[C@@H]1Oc1ccc(C)cc1)=NOC[C@@H](C)[C@H](OCc1ccccc1)C(C)C`, -0.378. `CC(CCN1CCc2nc(-c3ccccc3)c(-c3ccccc3)cc2C1)=NOC(C)CN1CCCc2nc(C)c(C)cc21` (stereo not given): the composite z-score is 0.0956.

`CCOC(=O)[C@H](CC(C)C)NC(=O)CCC1CC(OC(=O)NCc2ccc3c(c2)OCO3)CC2(CCCC(COC(=O)NCCc3ccc(Cl)cc3)O2)O1` (stereo not given in full): the composite z-score turned out to be 0.213. To `CC(=O)OC[C@H]1O[C@@H](ON=C(C)CCC(=O)OC[C@H]2O[C@H](C#Cc3ccccc3)C=C[C@@H]2Oc2ccc(C)cc2)[C@H](OC(C)=O)[C@@H](OC(C)=O)[C@@H]1OC(C)=O` belongs -0.265.

`CC(C)CON=C1C[C@@H](O)[C@@H](O)[C@@H]2[C@@H]3C(=O)N(c4ccc(F)cc4F)C(=O)[C@@H]3CC[C@@H]12` came in with a composite z-score of -0.0984. In turn, `CCOC(=O)CCN1C(=O)[C@H]2[C@H]3[C@H](O)[C@H](O)CC(=NO[C@@H]4O[C@H](CO)[C@@H](O)[C@H](O)[C@H]4O)[C@H]3CC[C@H]2C1=O` showed a composite z-score of 0.493. For the molecule `CCOC(=O)[C@H](Cc1ccccc1)NC(=O)CCC1CC(OC(=O)NCc2cccc3ccccc23)CC2(CCCC(COC(=O)NCCc3ccc(Cl)cc3)O2)O1` (stereo not given in full), the composite z-score stood at 0.539.

Turning to `CCN1C(=O)[C@H]2[C@H]3[C@H](O)[C@H](O)CC(=NOC[C@@H](O)COCc4ccco4)[C@H]3CC[C@H]2C1=O`, the composite z-score was -0.22.

`C#CCCCON=C1C[C@@H](O)[C@@H](O)[C@@H]2[C@@H]3C(=O)N(C4CCCCC4)C(=O)[C@@H]3CC[C@@H]12` showed a composite z-score of -0.276.

`COC(=O)[C@H](CCSC)NC(=O)CC=C[C@@H](C)CO`: the composite z-score was -0.101.

`CCc1cc2c(nc1CC)CCN(CCC(C)=NO[C@@H]1O[C@H](COC(C)=O)[C@@H](OC(C)=O)[C@H](OC(C)=O)[C@H]1OC(C)=O)C2` came in with a composite z-score of -0.0929.
